For 95 compounds, Potency results are on record in PubChem BioAssay AID588591 (National Center for Advancing Translational Sciences (NCATS), 2011).

Molecules are shown by their SMILES. About 4,700 (1.2%) of roughly 390,000 compounds were called active. Entries that show only a call come without a potency. About 4% were inconclusive and are not listed. The call rests on the fitted dose curve; in most records, active means well fitted inhibition curve with a large enough effect; inconclusive means small, poorly fitted or top-dose-only effect, or another doubt; inactive means no such curve, though single readings can be large or run the other way. The full list was thinned out, with actives kept by preference.
Potency means the concentration at half of the fitted maximal effect.

Sequence of DNA polymerase eta (Homo sapiens) (Q9Y253 whole entry, looked up): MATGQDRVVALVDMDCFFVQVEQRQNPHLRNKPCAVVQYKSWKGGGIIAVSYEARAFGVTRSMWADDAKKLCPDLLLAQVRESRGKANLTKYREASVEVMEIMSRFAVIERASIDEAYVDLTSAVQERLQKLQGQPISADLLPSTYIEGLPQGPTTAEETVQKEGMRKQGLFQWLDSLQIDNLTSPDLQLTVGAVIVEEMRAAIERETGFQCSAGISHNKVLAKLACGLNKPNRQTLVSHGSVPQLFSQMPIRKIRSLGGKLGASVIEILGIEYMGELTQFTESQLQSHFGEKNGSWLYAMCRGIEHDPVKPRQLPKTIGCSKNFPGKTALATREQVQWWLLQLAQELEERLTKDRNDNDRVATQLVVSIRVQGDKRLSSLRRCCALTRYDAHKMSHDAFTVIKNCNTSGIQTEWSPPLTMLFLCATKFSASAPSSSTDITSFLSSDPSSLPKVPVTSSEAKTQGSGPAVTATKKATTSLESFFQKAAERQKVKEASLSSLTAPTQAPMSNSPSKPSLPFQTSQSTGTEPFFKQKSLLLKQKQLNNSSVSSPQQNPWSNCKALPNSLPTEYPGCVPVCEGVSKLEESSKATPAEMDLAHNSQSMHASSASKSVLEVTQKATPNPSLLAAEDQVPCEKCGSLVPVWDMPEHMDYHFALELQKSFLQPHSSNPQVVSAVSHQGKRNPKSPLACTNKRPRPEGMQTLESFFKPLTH

In the test the target is DNA polymerase eta (Homo sapiens) (UniProt Q9Y253). Description: qHTS for Inhibitors of Polymerase Eta. Conditions: recombinant Pol eta, fluorescent DNA replication assay; series mostly up to 114 µM. From the text:
The Y-family of DNA polymerases, such as Pol eta, are specifically involved in DNA repair. Pol eta copies undamaged DNA with a lower fidelity than other DNA-directed polymerases. However, it accurately replicates UV-damaged DNA; when thymine dimers are present, this polymerase inserts the complementary nucleotides in the newly synthesized DNA, thereby bypassing the lesion and suppressing the mutagenic effect of UV-induced DNA damage. […] Thus, while pol eta's (and most likely iota's) normal function is to protect humans against the deleterious consequences of DNA damage, under certain conditions they can have deleterious effects on human health. As a consequence, we propose to utilize a high throughput replication assay to identify small molecule inhibitors of pol eta. In a collaboration between the National Institute of Child Health & Human Development (NICHD) and NIH Chemical Genomics Center, a high-throughput, fluorescent screen was developed to screen the NIH Molecular Libraries Small Molecule Repository (MLSMR). This screen is used to identify inhibitors of pol eta. NIH Chemical Genomics Center [NCGC] NIH Molecular Libraries Probe Centers Network [MLPCN] MLPCN Grant: MH090825 Assay Submitter (PI): Roger Woodgate, NICHD)
Three microliters of reagents (buffer in column 3 and 4 as negative control and 10 nM Pol eta in columns 1, 2, and 5-48) were dispensed into a 1,536-well black solid-bottomed plate. Compounds (23 nL) were transferred via Kalypsys pin tool equipped with 1536-pin array. The plates were then incubated for 15 min at room temperature, and 1 µL substrate (50 nM final concentration) was added to start the reaction and kinetically read twice at 0 min and 10 min on the Viewlux reader
For orientation: Quantitative high-throughput screening tests each substance at several concentrations.
In the case of `CCOC(=O)Cc1csc(NC(=O)COc2ccc3c(C)cc(=O)oc3c2)n1`, the Potency is 31.6 µM (active).
With `N#Cc1c(N2CCCCC2)nc(N)c2c(N)nc(SCC(=O)O)cc12` the figure was 22.4 µM (active); with `Cc1ccccc1-c1nc2cc(NC(=O)c3cccc(OCCC(C)C)c3)ccc2o1`, “inactive”; with `NC(=O)[C@H]1CC2(CC(c3cccc(NC(=O)[C@H]4CCC(=O)N4)c3)=NO2)CN1C(=O)c1ccccc1C(=O)c1ccccc1` (stereo not given in full), “inactive”.
With `CCOc1ccc(-c2cc3nc(C4CCN(C(=O)OC(C)(C)C)CC4)c(C(=O)Nc4ccc(C(=O)OC)cc4)cn3n2)cc1` the entry was “inactive”.
In the case of `CC(=O)Nc1ccc(S(=O)(=O)Nc2ccc(-c3ccc4nnc(C)n4n3)cc2)cc1`, the Potency result is “inactive”.
Regarding `CC(=O)c1ccc(N2CCN(c3nc4c(S(=O)(=O)c5ccccc5)nnn4c4ccc(Cl)cc34)CC2)cc1`, the Potency result is “inactive”.
`COC(=O)c1ccc(C(NC(=O)OCc2ccccc2)/C(C)=C/[C@@H](C)C(=O)NCc2ccc(OC)c(OC)c2)cc1` (stereo not given in full): the Potency entry is “inactive”.
Regarding `O=C(C1=C(O)C(=O)N(c2ncccn2)C1c1cccs1)c1ccco1` (stereo not given), the Potency was 79.4 µM (active).
On to `CCOC(=O)C1CCN(C(c2ccc(F)cc2)c2sc3nc(-c4ccco4)nn3c2O)CC1` (stereo not given), for which the Potency entry is “inactive”.
With `COc1ccc(C)cc1NC(=O)c1[nH]c(C)c(C(C)=O)c1C` the entry was “inactive”; with `Cc1c(-c2cccc(NC(=O)C(C)(C)C)c2)nc2ncccn12`, “inactive”.
With `Cc1ccc(S(=O)(=O)NCc2nc3nc(C)cc(C)n3n2)cc1`, the Potency result is “inactive”.
Consider `COc1ccc(CC(=O)Nc2sc(Cc3ccccc3)c(C)c2C(N)=O)cc1`, for which the Potency result was “inactive”.
As to `CCOc1ccc(N(CC)S(=O)(=O)N2CCCC(C(=O)Nc3ccc(C(C)=O)cc3)C2)cc1` (stereo not given), the Potency entry is “inactive”.
As for `CC(CNC(=O)c1nnc(Cc2cccc(F)c2)o1)c1ccccc1` (stereo not given), the entry is “inactive”; as for `O=C(Nc1ccc(S(=O)(=O)Nc2nccs2)cc1)c1cc(-c2ccncc2)nc2ccccc12`, 12.6 µM (active).
On to `Cc1ccc(C)c(NS(=O)(=O)c2ccc(OCC(=O)NCc3cccnc3)cc2)c1`, for which the Potency entry is “inactive”.
As for `N#Cc1ccc(C2=CC(=O)C[C@H](c3ccc(Cl)cc3)C2)cc1`, the entry is “inactive”.
With `CC1CCN(C(=O)CSc2nnc(-c3ccco3)n2N)CC1` the entry was “inactive”.
`COc1ccc(-c2nc3ccc(C(=O)NCc4ccc(C)cc4)cc3nc2-c2ccc(OC)cc2)cc1`: the Potency entry is “inactive”.
As for `COc1cc(Nc2nc(-c3ccc(OC)c(OC)c3)nc3ccccc23)cc(OC)c1`, the entry is “inactive”; as for `Cc1c(C(=O)Nc2ccccn2)oc2ccc(Br)cc12`, 39.8 µM (active); as for `CCc1ccc(S(=O)(=O)Nc2cc3c(C(=O)OCc4ccccc4)c(C)oc3c3ccccc23)cc1`, “inactive”.
As for `O=C(Nc1ccc(-c2ccc3nncn3n2)cc1)C1CCCCC1`, the entry is “inactive”; as for `COc1ccc(NC(=O)c2sc3nc[nH]c(=O)c3c2C)cc1`, “inactive”.
With `COc1ccc(NC(=O)Cn2c(=O)n(CCC(C)C)c(=O)c3cccnc32)cc1Cl` the entry was “inactive”; with `Cc1ccccc1CSc1nc(-c2ccccc2)nc2c1Cc1c(CO)cnc(C)c1O2`, “inactive”; with `CCc1nc2cccnc2n1-c1ccc(C(=O)O)cc1`, 20 µM (active).
Regarding `CCOC(=O)c1cccc(NC(=O)Cn2cnc3nc4c(cc3c2=O)CCCC4)c1`, the Potency entry was “inactive”.
Take `Cc1cccc(NC(=O)C2CC(=O)OC23CCCC3)c1` (stereo not given): the Potency is 25.1 µM (active).
Consider `COc1cc(/C=C/C(=O)OCC(=O)NC(=O)NCc2ccccc2)ccc1OCC#N`, for which the Potency entry was “inactive”.
On to `Cn1c(=O)sc2cc(NS(=O)(=O)c3ccc(C(C)(C)C)cc3)ccc21`, for which the Potency result is “inactive”.
For the compound `CCc1cc2c(-c3ccccc3)cc(=O)oc2c2c1OCN(Cc1ccc(C)cc1)C2`, the Potency entry was “inactive”.
As for `Cc1ccc(Nc2c(-c3ccc(C)cc3)nc3cnccn23)cc1`, the entry is “inactive”.
With `Cc1noc(C)c1NC(=O)Nc1ccc2c(c1)C(=O)N([C@H](C)CO)C[C@H](C)[C@@H](CN(C)C(=O)Nc1ccc(C(F)(F)F)cc1)O2`, the Potency result was “inactive”.
As for `Cc1ccc(OCC(=O)Nc2ccc(OCc3cc(=O)n4c(C)csc4n3)cc2)cc1C`, the entry is “inactive”.
For the compound `COc1ccc2oc(=O)c(-c3cn4c(n3)sc3cc(OC)ccc34)cc2c1`, the Potency result was “inactive”.
As for `Cc1ccccc1Nc1nn2c(=O)c3ccc(C(=O)NCCc4ccc(Cl)cc4)cc3nc2s1`, the entry is “inactive”.
`Cc1csc2nc(COc3ccc(NC(=O)COc4ccccc4)cc3)cc(=O)n12`: the Potency result is “inactive”.
Consider `COc1ccc(Cl)cc1NC(=O)CSc1nc2ccccc2c2nc(-c3ccccc3)nn12`, for which the Potency result was “inactive”.
Consider `COc1ccccc1Cc1nc2ccccc2nc1SCC(=O)N1CCCc2ccccc21`, for which the Potency entry was “inactive”.
Consider `Cc1ccc(NC(=O)CN2C(=O)CC(C)Sc3ccccc32)c(C)c1` (stereo not given), for which the Potency entry was “inactive”.
Consider `COc1ccc(N(CC(=O)NCCc2ccc(Cl)cc2)S(=O)(=O)c2c(C)nn(C)c2C)cc1`, for which the Potency result is “inactive”.
With `CCOc1cccc(CC(=O)N2CCc3c([nH]c4ccccc34)C2c2ccc(F)cc2)c1OCC` (stereo not given) the entry was “inactive”; with `Cc1ccccc1C(=O)N1CCC(C(=O)Oc2ccc(C#N)cc2)CC1`, “inactive”; with `CC(C)(C)C1C/C(=C/c2ccco2)C(=O)/C(=C/c2ccco2)C1` (stereo not given), 28.2 µM (active).
In the case of `CC(=O)Nc1ccc(NC(=O)c2cc3sccc3n2Cc2ccc(F)cc2)cc1`, the Potency result was “inactive”.
As for `Cc1cccc(OCCSc2nc3ccccc3n2CC(=O)N2CCCCC2)c1C`, the entry is “inactive”; as for `Cn1c(=O)c2c(-c3ccccc3Br)n(Cc3ccccc3)cc2n(C)c1=O`, “inactive”.
As for `Cc1cc(C(=O)N/N=C/c2ccc(O)c([N+](=O)[O-])c2)c(C)n1-c1ccc(F)cc1`, the Potency was 8.91 µM (active).
As for `COC(=O)c1ccc(NC(=O)CSc2n[nH]c(-c3ccccc3)n2)cc1`, the Potency result is “inactive”.
As for `O=c1[nH]n2c(=O)c3c([nH]c2c1N=Nc1ccccc1)CCC3`, the Potency was 31.6 µM (active).
With `COC(=O)c1ccc2c(c1)N(CC(=O)Nc1ccc(C)c(C)c1)C(=O)c1ccccc1S2` the entry was “inactive”; with `COc1ccc(S(=O)(=O)NCc2cccn2Cc2cccc(C)c2)cc1Cl`, “inactive”.
With `CCOC(=O)c1c(N)n(-c2cccc(C)c2C)c2nc3ccccc3nc12` the entry was “inactive”; with `C=CC1C(OC2OC(CO)C(O)C(O)C2O)OC=C(C(=O)OC)C1CC1CC(=O)CC(CC(=O)CCc2ccc(O)cc2)O1` (stereo not given), “inactive”.
With `COCCSc1nnc(NC(=O)c2cc(OC)c(OC)cc2[N+](=O)[O-])s1` the entry was “inactive”; with `CC(=O)Nc1ccc2c3c(ccc([N+](=O)[O-])c13)CC2`, “inactive”; with `Cc1ccc(Cc2cncc(O)c2)cc1S(=O)(=O)O`, 25.1 µM (active).
`Cc1ccccc1N1CC(C(=O)Nc2nnc(SCCC3OCCO3)s2)CC1=O` (stereo not given): the Potency was 20 µM (active).
`CN1CCN(C(=O)Cn2c(C(F)(F)F)nc3ccccc32)CC1`: the Potency entry was “inactive”.
As for `COc1ccccc1CNC(=O)CCCCn1c(=O)c2ccccc2n(CC(=O)Nc2cc(Cl)ccc2C)c1=O`, the entry is “inactive”; as for `Cc1cc(O)c(C(c2ccccc2)N2CCN(c3ccccc3F)CC2)c(=O)n1Cc1ccco1` (stereo not given), “inactive”.
As for `CCCC(=O)N1CCN(c2nc3c(OC)ccc(C)c3s2)CC1`, the entry is “inactive”; as for `CC1CCN(c2ccc(S(=O)(=O)Nc3cc(C(=O)O)cc(C(=O)O)c3)cc2[N+](=O)[O-])CC1`, 22.4 µM (active).
As to `Cc1ccc(-c2cc(-c3coc4ccccc4c3=O)c3c(n2)-c2cc(Cl)ccc2OC3)cc1`, the Potency entry was “inactive”.
`CCCn1c(=O)c2[nH]c(-c3ccc(OCC(=O)NCCN)cc3)nc2n(CCC)c1=O`: the Potency result was “inactive”.
With `Cc1nc2ccc(S(=O)(=O)N(CC(=O)Nc3ccc(F)cc3)Cc3ccccc3)cc2s1` the entry was “inactive”.
With `CSc1cccc(NC(=O)CN2C(=O)CCc3cc(S(=O)(=O)N4CCCCC4)ccc32)c1` the entry was “inactive”; with `Cc1ccc(C(=O)c2ccc(N3CCN(C)CC3)c([N+](=O)[O-])c2)cc1`, “inactive”.
On to `CCc1cc(C(=O)Nc2nnc(C3CC3)s2)sc1C`, for which the Potency was 50.1 µM (active).
With `CCOC(=O)C1CCN(c2nc3c(S(=O)(=O)c4ccc(CC)cc4)nnn3c3ccc(Cl)cc23)CC1` the entry was “inactive”.
On to `C=CCn1c(=O)c(C(=O)NCc2ccc3c(c2)OCO3)c(O)c2ccccc21`, for which the Potency entry is “inactive”.
As for `O=C(COc1ccc(/C=N/NC(=O)c2ccc(O)cc2)cc1)Nc1ccc([N+](=O)[O-])cc1`, the Potency is 4.47 µM (active).
As for `COc1ccc(CNc2nc(-c3ccc(Cl)cc3)nn2C(=O)c2ccccc2)cc1`, the Potency result was “inactive”.
Regarding `Cc1ccc(C)c(N2CCN(C(=O)Cn3ncc4c(=O)oc5ccc(C)cc5c43)CC2)c1`, the Potency result was “inactive”.
On to `CN(C)C(CNC(=O)c1ccc(OCc2cn3ccccc3n2)cc1)c1ccco1` (stereo not given), for which the Potency was 39.8 µM (active).
Regarding `Cc1ccc(Cn2c(=O)n(Cc3nc(-c4ccccc4)no3)c(=O)c3cc4c(cc32)OCO4)cc1`, the Potency result is “inactive”.
Consider `CCOc1cccc(CNC(=O)c2ccc(N3CCCC3)c(NC(=O)Nc3ccccc3CC)c2)c1`, for which the Potency result was “inactive”.
Take `COCCN(CCOC)S(=O)(=O)c1ccc(C(=O)Nc2nc3c(s2)CCc2ccccc2-3)cc1`: the Potency entry is “inactive”.
As for `CC1CCN(S(=O)(=O)c2ccc(S(=O)(=O)NCc3ccco3)cc2)CC1`, the Potency result was “inactive”.
In the case of `CC1(c2ccccc2Cl)NC(=O)N(CC(=O)NC(=O)NCc2ccco2)C1=O` (stereo not given), the Potency result was “inactive”.
As for `CCc1cc2c(cc(C(=O)OC)n2Cc2nc(-c3ccc(C)cc3)oc2C)s1`, the entry is “inactive”.
For `O=C(Nc1cc(Cl)cc(Cl)c1)c1ccc2c(c1)N(Cc1cccc(Cl)c1)C(=O)c1ccccc1S2=O` (stereo not given), the Potency entry is “inactive”.
As for `O=C(CCc1nc2sc3c(c2c(=O)[nH]1)CCCC3)NCC(=O)Nc1ccccc1Br`, the figure is 8.91 µM (active); as for `Cc1ccc2nc(CNC(=O)c3ccccc3)[nH]c2c1`, “inactive”; as for `Cc1nc2nc(SCC(=O)N(Cc3ccccc3)C(C)C)nn2c(C)c1Cc1ccccc1Cl`, “inactive”.
Turning to `CC(=O)c1ccc(S(=O)(=O)N2CCN(C(=O)/C=C/c3ccc4ccccc4n3)CC2)cc1`, the Potency was 39.8 µM (active).
As for `Cc1oc2c(c1C(=O)Nc1ccc(F)c(F)c1)C1=NCCN1C=N2`, the entry is “inactive”; as for `O=C(CCS(=O)(=O)c1ccc(Br)cc1)NCCc1ccc(Cl)cc1`, 20 µM (active).
With `CCCN1CN=C(NS(=O)(=O)c2ccc(NC(C)=O)cc2)NC1` the entry was “inactive”.
Turning to `O=C(NCC12CC3CC(CC(C3)C1)C2)c1cc2nc(-c3ccccc3)cc(C(F)(F)F)n2n1`, the Potency entry is “inactive”.
As for `CC(=O)OC1=C(C(C)=O)N(Cc2ccccc2)S(=O)(=O)c2ccccc21`, the Potency entry was “inactive”.
For the compound `CCCCOC(=O)CSc1ncnc2sc3c(c12)CCC(C)C3` (stereo not given), the Potency entry is “inactive”.
